Test results as given in the supplement of paper PMC11732987, “Enantioselective OTUD7B fragment discovery through chemoproteomics screening and high-throughput optimisation” (Communications Chemistry, 2025).

Assays:
Assay in all cases: log2 ratio of Biotin-Ahx-Ub-VS probe labelling (fragment/DMSO); higher = less target engagement (more negative = stronger competition), active = hit call of the paper (q ≤ 0.05, log2 ratio ≤ -1)
Details in all cases: compound concentration: 200 uM; treatment time: 3 h
[1] = molecular target: T1, OTUD6B (UniProt Q8N6M0)
T1 sequence (whole entry): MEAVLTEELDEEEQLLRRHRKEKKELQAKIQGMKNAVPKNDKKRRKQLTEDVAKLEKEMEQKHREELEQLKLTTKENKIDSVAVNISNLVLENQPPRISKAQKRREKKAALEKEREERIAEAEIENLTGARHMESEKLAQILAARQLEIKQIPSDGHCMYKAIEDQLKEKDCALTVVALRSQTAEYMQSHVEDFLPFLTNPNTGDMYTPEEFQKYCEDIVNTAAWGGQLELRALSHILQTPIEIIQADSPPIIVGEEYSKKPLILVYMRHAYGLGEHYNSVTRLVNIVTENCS
How it was run: (§1)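 Labelled DUBs were enriched with NeutrAvidin, digested with LysC and trypsin, and run by diaPASEF LC-MS/MS. The labelling used Biotin-Ahx-Ub-VS at 0.5 µM final for 1 h on HEK293T lysate (495 µg per sample) previously treated in triplicate with fragment at 200 µM or vehicle for 3 h. Values are average log2 fragment/vehicle ratios by unpaired t-test on global-median-normalised Spectronaut quantities of proteins with ≥2 unique peptides.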

[2] = molecular target: T2, OTUD7B (UniProt Q6GQQ9)
T2 sequence (whole entry): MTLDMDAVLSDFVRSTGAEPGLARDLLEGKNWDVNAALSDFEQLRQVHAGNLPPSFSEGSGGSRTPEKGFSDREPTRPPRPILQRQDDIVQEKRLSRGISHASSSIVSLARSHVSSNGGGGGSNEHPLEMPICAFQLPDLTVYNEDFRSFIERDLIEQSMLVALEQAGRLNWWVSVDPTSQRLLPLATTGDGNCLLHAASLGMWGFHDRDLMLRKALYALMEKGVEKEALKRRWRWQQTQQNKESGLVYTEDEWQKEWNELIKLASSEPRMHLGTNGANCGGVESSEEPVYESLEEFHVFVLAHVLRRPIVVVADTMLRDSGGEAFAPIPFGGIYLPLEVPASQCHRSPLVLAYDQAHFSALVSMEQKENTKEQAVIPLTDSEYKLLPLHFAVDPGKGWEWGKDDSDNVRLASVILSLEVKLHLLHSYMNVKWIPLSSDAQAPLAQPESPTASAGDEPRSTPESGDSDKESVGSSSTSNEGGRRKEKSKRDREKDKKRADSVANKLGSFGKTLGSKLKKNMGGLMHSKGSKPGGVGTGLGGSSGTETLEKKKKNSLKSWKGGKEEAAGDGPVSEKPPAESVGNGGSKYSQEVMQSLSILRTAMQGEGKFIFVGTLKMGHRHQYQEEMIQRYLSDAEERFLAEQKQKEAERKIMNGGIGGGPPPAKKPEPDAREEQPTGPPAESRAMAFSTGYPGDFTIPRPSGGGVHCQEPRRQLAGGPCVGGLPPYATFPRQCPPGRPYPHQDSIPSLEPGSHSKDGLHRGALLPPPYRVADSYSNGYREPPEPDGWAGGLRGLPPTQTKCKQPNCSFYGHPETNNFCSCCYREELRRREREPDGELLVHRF
How it was run: as §1

[3] = molecular target: PRPF8 (UniProt Q6P2Q9)
How it was run: as §1

[4] = molecular target: T3, PSMD7 (UniProt P51665)
T3 sequence (whole entry): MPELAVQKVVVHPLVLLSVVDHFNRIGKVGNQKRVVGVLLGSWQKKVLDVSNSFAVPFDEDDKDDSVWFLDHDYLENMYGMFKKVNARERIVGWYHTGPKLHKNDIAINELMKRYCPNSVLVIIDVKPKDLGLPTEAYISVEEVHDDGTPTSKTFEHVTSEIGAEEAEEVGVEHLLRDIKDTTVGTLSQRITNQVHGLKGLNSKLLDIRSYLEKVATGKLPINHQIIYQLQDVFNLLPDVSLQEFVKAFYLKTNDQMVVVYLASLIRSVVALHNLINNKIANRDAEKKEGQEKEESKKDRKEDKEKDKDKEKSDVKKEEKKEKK
How it was run: as §1

[5] = molecular target: UCHL1 (UniProt P09936)
Chain of UCHL1 (P09936 whole entry, looked up): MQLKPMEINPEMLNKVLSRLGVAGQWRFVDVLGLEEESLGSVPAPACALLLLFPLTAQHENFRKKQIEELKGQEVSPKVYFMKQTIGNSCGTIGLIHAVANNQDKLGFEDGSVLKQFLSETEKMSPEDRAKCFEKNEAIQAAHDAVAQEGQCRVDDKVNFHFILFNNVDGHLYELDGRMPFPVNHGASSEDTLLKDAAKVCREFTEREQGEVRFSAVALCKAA
How it was run: as §1

[6] = molecular target: T4, UCHL3 (UniProt P15374)
T4 sequence (whole entry): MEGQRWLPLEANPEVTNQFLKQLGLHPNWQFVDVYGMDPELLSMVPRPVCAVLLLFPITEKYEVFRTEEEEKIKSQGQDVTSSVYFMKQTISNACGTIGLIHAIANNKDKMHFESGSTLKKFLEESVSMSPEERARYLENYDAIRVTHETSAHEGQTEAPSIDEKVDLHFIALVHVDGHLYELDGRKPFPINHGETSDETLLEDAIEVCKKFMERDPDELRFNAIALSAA
How it was run: as §1

[7] = molecular target: T5, UCHL5 (UniProt Q9Y5K5)
T5 sequence (whole entry): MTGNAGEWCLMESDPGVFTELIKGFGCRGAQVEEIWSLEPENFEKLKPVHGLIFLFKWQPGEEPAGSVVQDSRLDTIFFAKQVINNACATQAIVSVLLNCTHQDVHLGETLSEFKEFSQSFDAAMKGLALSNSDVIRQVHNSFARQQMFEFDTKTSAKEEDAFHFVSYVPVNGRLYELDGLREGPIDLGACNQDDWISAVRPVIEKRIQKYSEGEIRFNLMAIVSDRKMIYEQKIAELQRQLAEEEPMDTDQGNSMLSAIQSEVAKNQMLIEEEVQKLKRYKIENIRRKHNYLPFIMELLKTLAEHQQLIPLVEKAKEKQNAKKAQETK
How it was run: as §1

[8] = molecular target: USP10 (UniProt Q14694)
Chain of USP10 (Q14694 whole entry): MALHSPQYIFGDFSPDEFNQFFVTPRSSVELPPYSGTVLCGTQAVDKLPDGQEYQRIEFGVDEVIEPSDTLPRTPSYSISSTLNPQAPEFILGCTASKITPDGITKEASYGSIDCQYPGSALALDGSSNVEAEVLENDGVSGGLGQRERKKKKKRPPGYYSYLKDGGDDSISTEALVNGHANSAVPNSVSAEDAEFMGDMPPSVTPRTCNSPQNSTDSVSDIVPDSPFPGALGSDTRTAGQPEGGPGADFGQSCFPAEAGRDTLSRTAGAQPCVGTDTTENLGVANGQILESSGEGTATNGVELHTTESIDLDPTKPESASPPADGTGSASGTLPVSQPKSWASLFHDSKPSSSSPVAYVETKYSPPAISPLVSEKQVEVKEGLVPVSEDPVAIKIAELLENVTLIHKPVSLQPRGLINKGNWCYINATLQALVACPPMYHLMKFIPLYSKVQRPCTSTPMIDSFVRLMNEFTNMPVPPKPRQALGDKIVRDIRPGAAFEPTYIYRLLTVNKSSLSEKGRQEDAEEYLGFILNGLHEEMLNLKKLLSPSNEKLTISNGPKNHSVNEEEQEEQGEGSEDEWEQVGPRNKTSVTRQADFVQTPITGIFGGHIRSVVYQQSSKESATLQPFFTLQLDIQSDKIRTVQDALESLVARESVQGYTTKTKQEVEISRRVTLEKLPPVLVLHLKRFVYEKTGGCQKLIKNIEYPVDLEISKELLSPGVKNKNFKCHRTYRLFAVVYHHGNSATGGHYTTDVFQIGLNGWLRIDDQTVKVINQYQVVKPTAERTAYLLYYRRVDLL
How it was run: as §1

[9] = molecular target: T6, USP15 (UniProt Q9Y4E8)
T6 sequence (whole entry): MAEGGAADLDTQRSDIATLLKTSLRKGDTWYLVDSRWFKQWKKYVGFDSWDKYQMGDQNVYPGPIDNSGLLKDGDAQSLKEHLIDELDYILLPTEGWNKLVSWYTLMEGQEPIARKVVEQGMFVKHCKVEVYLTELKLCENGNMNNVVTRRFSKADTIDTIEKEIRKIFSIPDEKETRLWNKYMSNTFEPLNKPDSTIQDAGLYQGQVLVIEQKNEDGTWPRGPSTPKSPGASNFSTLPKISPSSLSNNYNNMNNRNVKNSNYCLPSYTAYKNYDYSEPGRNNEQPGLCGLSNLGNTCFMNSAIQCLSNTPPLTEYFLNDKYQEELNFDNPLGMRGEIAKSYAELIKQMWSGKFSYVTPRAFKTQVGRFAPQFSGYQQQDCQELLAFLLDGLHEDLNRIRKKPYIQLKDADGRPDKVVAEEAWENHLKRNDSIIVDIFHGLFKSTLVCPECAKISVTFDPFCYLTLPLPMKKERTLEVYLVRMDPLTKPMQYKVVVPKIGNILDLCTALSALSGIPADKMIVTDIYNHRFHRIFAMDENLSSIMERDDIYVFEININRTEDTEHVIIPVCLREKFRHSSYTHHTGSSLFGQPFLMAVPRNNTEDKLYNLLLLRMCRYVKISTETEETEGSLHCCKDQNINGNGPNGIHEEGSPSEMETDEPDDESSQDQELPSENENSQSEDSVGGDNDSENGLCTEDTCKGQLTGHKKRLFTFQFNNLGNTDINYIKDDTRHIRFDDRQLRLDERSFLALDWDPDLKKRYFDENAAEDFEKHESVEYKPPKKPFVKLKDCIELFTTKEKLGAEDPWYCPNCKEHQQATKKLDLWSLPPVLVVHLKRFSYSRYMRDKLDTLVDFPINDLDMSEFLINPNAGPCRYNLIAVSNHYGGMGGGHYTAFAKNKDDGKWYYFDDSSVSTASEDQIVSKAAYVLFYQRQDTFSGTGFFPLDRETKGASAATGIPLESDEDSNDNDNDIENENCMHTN
How it was run: as §1

Measured: log2 ratio of Biotin-Ahx-Ub-VS probe labelling

N#Cc1ccc(Cl)cc1NC(=O)CCl
inactive: [1] -0.0498 | [3] 0.00848 | [4] -0.0625 | [6] 0.385 | [7] 0.0193 | [8] -0.153 | [9] -0.0346
active: [2] -1.73 | [5] -1.01
